PubChem BioAssay (EPA / NIEHS)
Activity calls are given as the source filed them. The calls were made as follows: active = hit-call score of the fitted dose curve at least 0.9, where 1 is the maximum; inactive = score below 0.9.

Columns and labels:
[1] = read-out: Transforming growth factor beta 1 (TGFb1), TGFB1 (gene 7040); assay: BSK_KF3CT_TGFb1: BioMAP Diversity Plus: KF3CT Assay for Transforming growth factor beta 1 (TGFb1) Biomarker Activity (AID 2283072); details: primary human keratinocytes with fibroblasts; actives raise or lower the signal
In short: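 Signal changes in either direction, relative to DMSO, define activity here. TGF-b1 is read by ELISA from a human keratinocyte-fibroblast co-culture 24 h post-dose.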

[2] = read-out: C-C motif chemokine 2 (Homo sapiens) (UniProt P13500); assay: BSK_KF3CT_MCP1: BioMAP Diversity Plus: KF3CT Assay for Monocyte Chemoattractant Protein 1 (MCP1/CCL2) Biomarker Activity (AID 2283073); details: primary human keratinocytes with fibroblasts; actives raise or lower the signal
In short: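 KF3CT skin co-culture (keratinocytes/foreskin fibroblasts), 24 h post-dose; MCP-1 by ELISA; gain/loss of signal fit bidirectionally vs DMSO baseline.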

[3] = read-out: Matrix Metallopeptidase 9 (MMP9), MMP9 (gene 4318); assay: BSK_KF3CT_MMP9: BioMAP Diversity Plus: KF3CT Assay for Matrix Metallopeptidase 9 (MMP9) Biomarker Activity (AID 2283074); details: primary human keratinocytes with fibroblasts; actives raise or lower the signal;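 as to AC50: MMP9 protein level quantified by ELISA in the co-culture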
In short: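 Keratinocyte plus foreskin fibroblast human primary skin co-culture was dosed with chemical and MMP-9 was quantified by ELISA 24 h later. Bidirectional curve fitting used DMSO as negative control and activity baseline.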

[4] = read-out: urokinase plasminogen activator (uPA), PLAU (gene 5328); assay: BSK_KF3CT_uPA: BioMAP Diversity Plus: KF3CT Assay for urokinase plasminogen activator (uPA) Biomarker Activity (AID 2283075); details: primary human keratinocytes with fibroblasts; actives raise or lower the signal
In short: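 Human keratinocyte plus foreskin fibroblast primary co-culture exposed to chemical for 24 h. uPA levels were quantified by ELISA, and activity was fitted bidirectionally against a DMSO negative-control baseline.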

CD40, CD40 (gene 958) [5] = assay: BSK_LPS_CD40: BioMAP Diversity Plus: LPS Assay for CD40 Biomarker Activity (AID 2283076); details: primary human HUVEC with PBMC; actives raise or lower the signal
In short: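 ELISA readout of CD40 in HUVEC/PBMC co-culture (BSK_LPS system), 24 h post-dosing; bidirectional curve fit, DMSO baseline; parallel SRB total-protein staining for cytotoxicity.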

[6] = read-out: E-selectin (Homo sapiens) (UniProt P16581); assay: BSK_LPS_Eselectin: BioMAP Diversity Plus: LPS Assay for Eselectin Biomarker Activity (AID 2283077); details: primary human HUVEC with PBMC; actives raise or lower the signal
In short: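 ELISA readout of E-selectin, 24 h post-dose, HUVEC + PBMC co-culture (LPS system). Gain or loss of signal vs DMSO baseline, bidirectional fit.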

[7] = read-out: Interleukin-8 (IL8), CXCL8 (gene 3576); assay: BSK_LPS_IL8: BioMAP Diversity Plus: LPS Assay for Interleukin-8 (IL8) Biomarker Activity (AID 2283078); details: primary human HUVEC with PBMC; actives raise or lower the signal
In short: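 HUVEC + PBMC co-culture, LPS-activated; test chemicals dosed, IL-8 read by ELISA at 24 h. Bidirectional curve fit vs DMSO baseline (gain or loss of signal).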

[8] = BSK_LPS_SRB: Viability Assessment in the BioMAP Diversity Plus: LPS Assay (AID 2283079); details: primary human HUVEC with PBMC;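 also: total protein by sulforhodamine B absorbance as a cytotoxicity measure; measured one day after compound addition; fitted in both directions against DMSO so loss or gain of signal counts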
In short: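 HUVEC + PBMC co-culture, LPS-stimulated; compound 24 h. 10% TCA fix, 0.1% SRB stain, A560. Bidirectional fit vs DMSO.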

[9] = read-out: Interleukin-1 alpha (IL1a), IL1A (gene 3552); assay: BSK_LPS_IL1a: BioMAP Diversity Plus: LPS Assay for Interleukin-1 alpha (IL1a) Biomarker Activity (AID 2283080); details: primary human HUVEC with PBMC; actives raise or lower the signal
In short: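 HUVEC/PBMC co-culture, LPS system; 24 h after dosing; IL-1a by ELISA; gain or loss of signal fitted bidirectionally vs DMSO baseline.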

[10] = read-out: Monocyte Chemoattractant Protein-1 (MCP1), CCL2 (gene 6347); assay: BSK_LPS_MCP1: BioMAP Diversity Plus: LPS Assay for Monocyte Chemoattractant Protein-1 (MCP1) Biomarker Activity (AID 2283081); details: primary human HUVEC with PBMC; actives raise or lower the signal;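 as to AC50: secreted MCP-1 protein quantified by ELISA in culture supernatant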
In short: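 ELISA read-out of MCP-1 after 24 h chemical dosing of a human umbilical vein endothelial cell/peripheral blood mononuclear cell co-culture stimulated with LPS. Gain or loss of signal fitted relative to DMSO controls.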

[11] = BSK_LPS_PGE2: BioMAP Diversity Plus: LPS Assay for Prostaglandin E2 (PGE2) Biomarker Activity (AID 2283082); details: primary human HUVEC with PBMC; actives raise or lower the signal;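 as to AC50: secreted prostaglandin E2 measured by ELISA in LPS-stimulated co-culture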
In short: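 Endpoint derived from bidirectional curve fitting versus DMSO of ELISA-measured PGE2 in LPS-stimulated human primary vascular co-culture (HUVEC with PBMC) harvested at 24 h.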

[12] = read-out: Macrophage colony-stimulating factor (MCSF), CSF1 (gene 1435); assay: BSK_LPS_MCSF: BioMAP Diversity Plus: LPS Assay for Macrophage colony-stimulating factor (MCSF) Biomarker Activity (AID 2283083); details: primary human HUVEC with PBMC; actives raise or lower the signal
In short: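 HUVEC + PBMC co-culture (human primary), 24 h post-dose; M-CSF by ELISA; gain/loss of signal fitted bidirectionally vs DMSO baseline.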

[13] = read-out: Tissue Factor, F3 (gene 2152); assay: BSK_LPS_TissueFactor: BioMAP Diversity Plus: LPS Assay for Tissue Factor Biomarker Activity (AID 2283084); details: primary human HUVEC with PBMC; actives raise or lower the signal
In short: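 HUVEC/PBMC co-culture, LPS-activated; CD142 ELISA read 24 h post-dose; bidirectional curve fit vs DMSO negative control.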

[14] = read-out: Tumor necrosis factor (Homo sapiens) (UniProt P01375); assay: BSK_LPS_TNFa: BioMAP Diversity Plus: LPS Assay for Tumour Necrosis Factor alpha (TNFa) Biomarker Activity (AID 2283085); details: primary human HUVEC with PBMC; actives raise or lower the signal
In short: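 Primary human vascular co-culture of HUVEC and PBMC; TNFa ELISA 24 h after treatment, analysed as increase or decrease relative to DMSO control.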

[15] = read-out: Vascular cell adhesion molecule 1 (VCAM1), VCAM1 (gene 7412); assay: BSK_LPS_VCAM1: BioMAP Diversity Plus: LPS Assay for Vascular cell adhesion molecule 1 (VCAM1) Biomarker Activity (AID 2283086); details: primary human HUVEC with PBMC; actives raise or lower the signal
In short: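 Primary human vascular co-culture (umbilical vein endothelium plus PBMC) stimulated with LPS received chemical; 24 h later VCAM-1 was read by ELISA. Overt cytotoxicity was assessed by sulforhodamine B staining of parallel cultures at the same time point.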

CD38, CD38 (gene 952) = assay: BSK_SAg_CD38: BioMAP Diversity Plus: SAg Assay for CD38 Biomarker Activity (AID 2283087); details: primary human HUVEC with PBMC; actives raise or lower the signal
In short: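 Fluorescence ELISA of cell-surface CD38 served as the read-out, with either increase or decrease fitted against DMSO controls. Cells were a human umbilical vein endothelium plus PBMC co-culture under SEB/TSST-1 stimulation, measured 24 h after dosing.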

CD40, CD40 (gene 958) [16] = assay: BSK_SAg_CD40: BioMAP Diversity Plus: SAg Assay for CD40 Biomarker Activity (AID 2283088); details: primary human HUVEC with PBMC; actives raise or lower the signal
In short: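 HUVEC/PBMC co-culture, 24 h post-dose; CD40 by ELISA, fluorescence intensity; bidirectional fit vs DMSO negative control.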

CD69, CD69 (gene 969) = assay: BSK_SAg_CD69: BioMAP Diversity Plus: SAg Assay for CD69 Biomarker Activity (AID 2283089); details: primary human HUVEC with PBMC; actives raise or lower the signal;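 as to AC50: cell surface CD69 protein quantified by ELISA with fluorescence detection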
In short: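 Values derive from bidirectional fitting relative to DMSO vehicle. Cells: umbilical vein endothelium plus peripheral blood mononuclear cells, treated 24 h before fluorescent ELISA for CD69.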

[17] = read-out: Monocyte Chemoattractant Protein-1 (MCP1), CCL2 (gene 6347); assay: BSK_SAg_MCP1: BioMAP Diversity Plus: SAg Assay for Monocyte Chemoattractant Protein-1 (MCP1) Biomarker Activity (AID 2283090); details: primary human HUVEC with PBMC; actives raise or lower the signal
In short: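 MCP-1 levels in the endothelial–PBMC SAg co-culture were quantified by ELISA at 24 h post-dosing; both increases and decreases versus DMSO scored. Cytotoxicity monitored by SRB total protein in parallel cultures.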

[18] = read-out: E-selectin (Homo sapiens) (UniProt P16581); assay: BSK_SAg_Eselectin: BioMAP Diversity Plus: SAg Assay for Eselectin Biomarker Activity (AID 2283091); details: primary human HUVEC with PBMC; actives raise or lower the signal
In short: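 E-selectin ELISA readout at 24 h post-dosing in human umbilical vein endothelial cell/PBMC co-culture; gain or loss of signal fitted relative to DMSO baseline.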

Measured: AC50

Sequence of Tumor necrosis factor (Homo sapiens) (P01375 whole entry, looked up): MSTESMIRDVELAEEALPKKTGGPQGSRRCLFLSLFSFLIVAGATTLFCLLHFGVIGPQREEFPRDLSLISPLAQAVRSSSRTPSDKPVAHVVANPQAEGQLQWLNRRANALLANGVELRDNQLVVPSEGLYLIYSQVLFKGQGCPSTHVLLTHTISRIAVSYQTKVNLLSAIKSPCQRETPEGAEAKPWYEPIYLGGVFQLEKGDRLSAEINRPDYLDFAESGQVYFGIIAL
Sequence of E-selectin (Homo sapiens) (P16581 whole entry, looked up): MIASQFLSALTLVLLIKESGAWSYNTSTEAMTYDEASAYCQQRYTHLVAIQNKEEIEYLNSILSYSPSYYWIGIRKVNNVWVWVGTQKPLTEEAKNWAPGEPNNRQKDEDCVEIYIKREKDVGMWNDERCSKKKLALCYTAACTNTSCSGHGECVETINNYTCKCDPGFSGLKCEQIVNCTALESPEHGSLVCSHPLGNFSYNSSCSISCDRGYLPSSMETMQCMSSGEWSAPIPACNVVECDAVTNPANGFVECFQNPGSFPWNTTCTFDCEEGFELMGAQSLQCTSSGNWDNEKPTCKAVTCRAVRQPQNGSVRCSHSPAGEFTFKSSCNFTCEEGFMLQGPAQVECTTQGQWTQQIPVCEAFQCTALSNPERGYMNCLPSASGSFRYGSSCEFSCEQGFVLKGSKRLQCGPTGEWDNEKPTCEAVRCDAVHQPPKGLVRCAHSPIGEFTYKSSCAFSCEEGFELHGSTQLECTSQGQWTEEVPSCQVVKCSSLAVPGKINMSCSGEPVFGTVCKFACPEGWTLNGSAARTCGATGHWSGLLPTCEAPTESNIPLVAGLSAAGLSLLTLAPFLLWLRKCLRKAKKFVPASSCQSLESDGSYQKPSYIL

Cc1cc(Cl)ccc1OC(C)C(=O)O (stereo not drawn)
inactive: all assays above

O=C(CCl)NCO
active: [7] 0.0625 µM
not listed: [14]
inactive: all other assays above

CCC(C)(C#N)N=NC(C)(C#N)CC (stereo not drawn)
not listed: [14]
inactive: all other assays above

COCC(=O)N(c1c(C)cccc1C)[C@H](C)C(=O)OC
inactive: all assays above

Cc1cc(C)cc(C)c1
inactive: all assays above

CCN(CC)C(=O)C(Cl)=C(C)OP(=O)(OC)OC
inactive: all assays above

CC(C)(COCC1CO1)COCC1CO1 (stereo not drawn)
active: CD69, CD69 (gene 969) 20 µM | [18] 20 µM
inactive: all other assays above

Cc1ccccc1OP(=O)(Oc1ccccc1)Oc1ccccc1
inactive: [2] | [4] | [7] | [11] | [13] | [14]
active: [1] 0.016 µM | [3] 8.99 µM | CD40, CD40 (gene 958) [5] 15.7 µM | [6] 29.2 µM | [8] 20 µM | [9] 28.1 µM | [10] 20 µM | [12] 20 µM | [15] 20 µM | CD38, CD38 (gene 952) 20 µM | CD40, CD40 (gene 958) [16] 28.3 µM | CD69, CD69 (gene 969) 28.1 µM | [17] 20 µM | [18] 30.9 µM

CCOC(=O)CC(=O)CCl
active: CD40, CD40 (gene 958) [5] 20 µM | [7] 31.9 µM | [9] 31.1 µM | [10] 26.1 µM | [11] 29 µM | [12] 20 µM | [13] 33.1 µM | [14] 34.9 µM | [15] 7.27 µM | CD38, CD38 (gene 952) 24.6 µM | CD40, CD40 (gene 958) [16] 20 µM | CD69, CD69 (gene 969) 27 µM | [17] 20 µM | [18] 20 µM
inactive: [1] | [2] | [3] | [4] | [6] | [8]

Nc1c(Oc2ccccc2)cc(O)c2c1C(=O)c1ccccc1C2=O
active: [13] 2.54 µM | CD38, CD38 (gene 952) 10 µM | CD40, CD40 (gene 958) [16] 7.45 µM | [17] 0.803 µM | [18] 0.795 µM
inactive: all other assays above

Cc1cc(C(C)(C)c2ccc(O)c(C)c2)ccc1O
active: [1] 10 µM | [3] 15.2 µM | CD40, CD40 (gene 958) [5] 14.3 µM | [8] 12.5 µM | [11] 4.51 µM | [12] 15.1 µM | CD38, CD38 (gene 952) 14.7 µM | CD40, CD40 (gene 958) [16] 15.4 µM | CD69, CD69 (gene 969) 15.4 µM | [17] 15.9 µM | [18] 14.8 µM
inactive: [2] | [4] | [6] | [7] | [9] | [10] | [13] | [14] | [15]
